The nature of assay [1]: small molecules captured by biotinylated probe aFSTL3 – biochemical, small-molecule microarray, fluorescence 635/667, stem cell growth factor project, primary screen (AID 1064).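 Note: measures binding of the biotinylated anti-FSTL3 antibody to printed compounds.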 Conditions: higher = more signal.
A short description of assay [2]: binders from COS7 lysate, DM2A8 probe, primary screen, torsin A project, cell lysate, small-molecule microarray, fluorescence 635/667 (AID 1065). Conditions: higher = more signal, COS7 lysate expressing mutant human TOR1A.
Assay [3] can be described thus: small molecules captured by biotinylated probe aFGF2 – biochemical, small-molecule microarray, fluorescence 635/667, stem cell growth factor project, primary screen (AID 1067).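 Note: measures binding of biotinylated aFGF2 protein to printed compounds on slides; z-score merges feature fluorescence and signal-to-noise across triplicate slides.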 As to conditions: higher = more signal.
Assay [4] can be described thus: small molecules captured by biotinylated probe aFGF10 – biochemical, small-molecule microarray, fluorescence 635/667, stem cell growth factor project, primary screen (AID 1071).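 Note: score merges 667 nm spot intensity and signal to noise from triplicate slides.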 Conditions: higher = more signal.
For assay [5], the target named is Neurogenic locus notch homolog protein 2 (Homo sapiens) (UniProt Q04721). Nature of the assay: small molecules binding Notch2 protein – biochemical, small-molecule microarray, 635 nm fluorescence, stem cell growth factors, primary screen (AID 1073). As to conditions: higher = more signal.
In assay [6] the target is Pro-neuregulin-1, membrane-bound isoform (Homo sapiens) (UniProt Q02297). Nature of the assay: small molecules binding neuregulin-1 protein – biochemical, small-molecule microarray, fluorescence 635/667, psychiatric disease protein project, primary screen (AID 1075).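 Note: score combines 667 nm spot fluorescence with signal to noise.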 As to conditions: NRG1 binding, 635 nm fluorescence, higher = more signal.
Assay [7] deals with Neuregulin-1 EGF-like domain. Kind of assay: small molecules binding NRG1 EGF domain – biochemical, small-molecule microarray, 635 nm fluorescence, primary screen (AID 1081).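 Note: binding of the protein to compounds printed on small-molecule microarray slides.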 As to conditions: higher = more signal.
Assay [8] can be described thus: FRG1 expression reporter modulators in myotubes – cell-based, C2C12 myotubes, firefly/Renilla luciferase, luminescence, FRG1 inhibition for FSHD, primary screen (AID 1084). Conditions: FRG1 promoter luciferase, higher = more signal, called active from +8 up or from −8 down.
Assay [9] in a line: small molecules captured by biotinylated probe aFST – biochemical, small-molecule microarray, fluorescence 635/667, stem cell growth factor project, primary screen (AID 1086).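 Note: score merges 667 nm fluorescence with signal-to-noise of each printed compound spot.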 As to conditions: higher = more signal.
Assay [10] in a line: binders of probe aHhip on microarray, primary screen, stem cell growth factor project, biochemical, small-molecule microarray, fluorescence 635/667 (AID 1087).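 Note: score merges spot fluorescence at 667nm with spot signal to noise ratio.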 Conditions: higher = more signal.
Assay [11] has as its system PRMT1 (protein arginine N-methyltransferase 1). Nature of the assay: small molecules binding arginine methyltransferase PRMT1 – biochemical, small-molecule microarray, 635 nm fluorescence, primary screen (AID 1088).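 Note: binding of Prmt1 protein to compounds spotted on small-molecule microarray slides.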 Conditions: higher = more signal.
Assay [12] in a line: growth effects on S. cerevisiae YJM789 – YJM789 clinical isolate, OD600, 24 h, basal, primary screen (AID 1089).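 Note: growth of clinical yeast isolate S. cerevisiae YJM 789 seeded 1000 cells per well; test concentration not given here.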 Conditions: higher = more signal, called active from +8 up or from −8 down.
The nature of assay [13]: S. pombe growth modifiers, basal conditions – strain 972, OD600, 24 h, no modulator, primary screen (AID 1090).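 Note: basal condition with compound alone and no growth modifier present; test concentration not given here.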 As to conditions: S. pombe 972 growth, higher = more signal, called active from +8 up or from −8 down.
Assay [14] is described as follows: budding yeast growth modifiers under rapamycin – strain BY4716, OD600, 96 h, primary screen (AID 1091). Note: test concentration not given here. As to conditions: S. cerevisiae BY4716 + rapamycin, higher = more signal, called active from +8 up or from −8 down.
Assay [15] deals with Torsin-1A-interacting protein 2 (Homo sapiens) (UniProt Q8NFQ8). Kind of assay: small molecules binding lysate-expressed LULL1 – cell lysate, human LULL1 lysate, 635/667 nm fluorescence, primary screen (AID 1092).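 Note: probe is lysate of COS7 cells overexpressing human LULL1; score merges per-feature 667 nm fluorescence with signal-to-noise.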 Conditions: small-molecule microarray, hLULL1 lysate binding, 635 nm fluorescence; higher = more signal.
Assay [16] in a line: optical density change of DRC41 E. coli – strain DRC41, OD650, 24 h, E. coli filamentation project, primary screen (AID 1093).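 Note: MC1000 strain lacking acrAB efflux and sulA so SOS filamentation is blocked; test concentration not given here.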 Conditions: E. coli DRC41 growth, higher = more signal, called active from +8 up or from −8 down.
Assay [17] in a line: probe aLefty2 binding to arrayed compounds – biochemical, biotinylated probe, 635/667 nm fluorescence, primary screen (AID 1094).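 Note: score merges spot fluorescence near 667 nm with spot signal-to-noise ratio.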 As to conditions: small-molecule microarray, higher = more signal.
For assay [18], the system named is Noggin (protein binding on small-molecule microarray). Kind of assay: small molecules binding Noggin protein – biochemical, 635/667 nm fluorescence, primary screen (AID 1095).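 Note: score merges 667 nm feature fluorescence with signal to noise over triplicate slides.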 Conditions: 635 nm fluorescence, higher = more signal.
Assay [19] has as its target Neurogenic locus notch homolog protein 3 (Homo sapiens) (UniProt Q9UM47). Nature of the assay: small molecules binding NOTCH3 protein – biochemical, 635/667 nm fluorescence, primary screen (AID 1096). Conditions: small-molecule microarray, 635 nm fluorescence, higher = more signal.
Assay [20] can be described thus: probe aEGFR binding to arrayed compounds – biochemical, biotinylated probe, 635/667 nm fluorescence, primary screen (AID 1097).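 Note: probe is a biotinylated anti-EGFR antibody binding compounds printed on slides; score combines fluorescence near 667 nm and signal to noise of each spot.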 Conditions: small-molecule microarray, higher = more signal.

Activity calls are given as the source filed them.

Sequence of Neurogenic locus notch homolog protein 2 (Homo sapiens) (Q04721 whole entry, looked up, canonical isoform): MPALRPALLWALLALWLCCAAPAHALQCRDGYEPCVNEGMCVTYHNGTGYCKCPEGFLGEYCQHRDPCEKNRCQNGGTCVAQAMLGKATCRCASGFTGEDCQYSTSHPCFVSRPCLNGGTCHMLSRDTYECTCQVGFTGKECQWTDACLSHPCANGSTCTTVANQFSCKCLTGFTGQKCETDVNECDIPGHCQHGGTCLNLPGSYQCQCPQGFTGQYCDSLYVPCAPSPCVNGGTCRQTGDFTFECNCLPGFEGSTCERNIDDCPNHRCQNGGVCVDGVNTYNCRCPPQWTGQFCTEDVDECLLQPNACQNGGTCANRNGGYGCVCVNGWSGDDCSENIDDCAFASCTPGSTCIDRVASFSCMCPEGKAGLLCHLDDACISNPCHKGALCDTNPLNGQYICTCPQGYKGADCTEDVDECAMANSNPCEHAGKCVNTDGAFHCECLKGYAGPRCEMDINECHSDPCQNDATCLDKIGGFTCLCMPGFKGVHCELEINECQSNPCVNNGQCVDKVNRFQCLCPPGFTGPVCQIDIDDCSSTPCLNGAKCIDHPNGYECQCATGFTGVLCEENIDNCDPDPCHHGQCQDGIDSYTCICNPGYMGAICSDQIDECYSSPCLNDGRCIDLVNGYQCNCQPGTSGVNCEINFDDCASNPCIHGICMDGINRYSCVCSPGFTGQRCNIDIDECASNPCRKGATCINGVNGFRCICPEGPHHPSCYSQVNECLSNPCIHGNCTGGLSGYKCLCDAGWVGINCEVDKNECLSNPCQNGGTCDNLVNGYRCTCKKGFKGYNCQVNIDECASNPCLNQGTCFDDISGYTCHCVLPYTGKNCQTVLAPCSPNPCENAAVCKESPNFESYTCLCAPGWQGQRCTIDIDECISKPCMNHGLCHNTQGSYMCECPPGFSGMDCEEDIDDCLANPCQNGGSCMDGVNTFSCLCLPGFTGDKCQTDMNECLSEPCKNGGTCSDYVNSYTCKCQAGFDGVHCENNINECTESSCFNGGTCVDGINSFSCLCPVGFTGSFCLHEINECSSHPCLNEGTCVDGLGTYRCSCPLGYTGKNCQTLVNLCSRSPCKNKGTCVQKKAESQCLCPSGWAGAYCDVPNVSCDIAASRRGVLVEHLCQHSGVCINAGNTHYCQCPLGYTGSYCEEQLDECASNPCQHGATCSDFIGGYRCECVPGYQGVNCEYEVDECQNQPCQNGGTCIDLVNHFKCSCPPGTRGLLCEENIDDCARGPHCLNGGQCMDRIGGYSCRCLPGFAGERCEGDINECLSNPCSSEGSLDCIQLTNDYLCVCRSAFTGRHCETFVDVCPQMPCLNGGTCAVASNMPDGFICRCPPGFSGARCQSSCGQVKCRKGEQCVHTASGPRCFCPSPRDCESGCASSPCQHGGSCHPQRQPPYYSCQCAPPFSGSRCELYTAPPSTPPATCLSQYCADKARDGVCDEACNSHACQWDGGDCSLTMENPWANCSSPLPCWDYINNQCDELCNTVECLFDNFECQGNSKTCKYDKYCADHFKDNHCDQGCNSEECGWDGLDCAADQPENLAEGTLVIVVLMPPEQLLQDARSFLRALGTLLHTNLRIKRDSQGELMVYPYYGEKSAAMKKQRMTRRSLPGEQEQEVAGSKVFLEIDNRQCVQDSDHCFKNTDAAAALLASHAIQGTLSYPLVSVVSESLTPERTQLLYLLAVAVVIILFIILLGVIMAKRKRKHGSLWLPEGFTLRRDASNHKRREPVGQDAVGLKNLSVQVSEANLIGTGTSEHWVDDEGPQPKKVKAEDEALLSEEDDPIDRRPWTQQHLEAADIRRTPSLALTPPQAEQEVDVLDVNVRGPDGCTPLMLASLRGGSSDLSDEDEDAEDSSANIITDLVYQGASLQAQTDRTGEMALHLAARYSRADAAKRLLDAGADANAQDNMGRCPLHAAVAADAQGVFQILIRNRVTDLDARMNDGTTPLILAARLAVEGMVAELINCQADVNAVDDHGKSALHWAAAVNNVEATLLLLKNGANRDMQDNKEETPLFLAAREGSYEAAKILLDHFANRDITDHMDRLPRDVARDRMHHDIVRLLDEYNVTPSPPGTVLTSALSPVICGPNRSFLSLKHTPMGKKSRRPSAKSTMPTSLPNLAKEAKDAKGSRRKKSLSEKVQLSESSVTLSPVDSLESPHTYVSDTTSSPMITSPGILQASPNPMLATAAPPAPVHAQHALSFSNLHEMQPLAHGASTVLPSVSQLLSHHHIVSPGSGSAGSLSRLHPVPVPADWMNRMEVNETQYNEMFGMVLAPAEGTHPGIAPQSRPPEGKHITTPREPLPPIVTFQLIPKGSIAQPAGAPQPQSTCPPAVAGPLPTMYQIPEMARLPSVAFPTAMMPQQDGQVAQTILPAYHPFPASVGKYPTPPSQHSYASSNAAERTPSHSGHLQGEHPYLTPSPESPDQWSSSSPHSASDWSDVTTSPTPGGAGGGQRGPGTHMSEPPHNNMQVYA
Sequence of Pro-neuregulin-1, membrane-bound isoform (Homo sapiens) (Q02297 whole entry, looked up, the tested form may be a part, canonical isoform): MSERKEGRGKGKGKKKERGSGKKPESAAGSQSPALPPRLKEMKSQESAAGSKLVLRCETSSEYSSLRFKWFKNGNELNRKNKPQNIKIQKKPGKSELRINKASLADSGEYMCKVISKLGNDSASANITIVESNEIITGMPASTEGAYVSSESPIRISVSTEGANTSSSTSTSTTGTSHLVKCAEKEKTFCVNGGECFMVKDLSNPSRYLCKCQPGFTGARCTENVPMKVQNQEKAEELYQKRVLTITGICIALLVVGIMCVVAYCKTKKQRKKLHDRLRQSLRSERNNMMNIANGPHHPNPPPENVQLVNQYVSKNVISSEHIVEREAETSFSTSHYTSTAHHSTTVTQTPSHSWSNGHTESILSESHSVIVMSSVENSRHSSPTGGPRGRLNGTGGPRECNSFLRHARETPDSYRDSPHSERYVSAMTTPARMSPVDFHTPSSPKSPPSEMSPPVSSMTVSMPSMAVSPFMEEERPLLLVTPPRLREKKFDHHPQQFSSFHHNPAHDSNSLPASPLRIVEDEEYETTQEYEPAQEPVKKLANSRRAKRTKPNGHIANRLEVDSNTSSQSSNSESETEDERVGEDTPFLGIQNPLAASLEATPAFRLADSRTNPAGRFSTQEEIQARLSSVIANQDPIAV
Sequence of Torsin-1A-interacting protein 2 (Homo sapiens) (Q8NFQ8 whole entry, looked up): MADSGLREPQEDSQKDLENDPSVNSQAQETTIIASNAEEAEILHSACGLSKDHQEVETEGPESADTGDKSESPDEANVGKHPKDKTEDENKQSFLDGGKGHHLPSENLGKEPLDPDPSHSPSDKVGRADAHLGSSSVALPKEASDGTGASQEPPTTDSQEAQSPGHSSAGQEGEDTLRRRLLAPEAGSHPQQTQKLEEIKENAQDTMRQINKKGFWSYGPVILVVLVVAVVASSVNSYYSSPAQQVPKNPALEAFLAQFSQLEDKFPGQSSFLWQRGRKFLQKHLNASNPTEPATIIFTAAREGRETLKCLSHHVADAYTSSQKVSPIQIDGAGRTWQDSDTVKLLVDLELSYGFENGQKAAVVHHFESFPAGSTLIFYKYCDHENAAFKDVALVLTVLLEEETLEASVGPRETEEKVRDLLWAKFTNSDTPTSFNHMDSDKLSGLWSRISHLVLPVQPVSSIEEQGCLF

With `CCOC(=O)C1=CC[C@H]2C(=O)N(CC)C(=O)[C@@H]12`, the composite z-score is -0.537 in [1]; 0.448 in assay [2]; -0.0715 in assay [3]; 0.772 in assay [4]; 0.937 in [5]; 0.98 in assay [6]. The composite z-score in assay [7] was 1.11; in assay [9], 0.406; in [10], 0.176; in assay [11], 0.863; in [15], 1.08; in assay [17], -0.181. The composite z-score worked out at 0.344 in [18], 1 in [19] and 0.125 in assay [20]. Also, the z-score in [8] was 0.937 (inactive); in assay [12], -0.348 (inactive); in assay [13] it was 1.77 (inactive); in assay [14] it was 0.816 (inactive); in assay [16], -0.233 (inactive).

Take `C[C@@H](c1ccccc1)N1C(=O)[C@H]2[C@H]3[C@H](O)[C@H](O)CC(=NOC[C@@H](O)COCc4ccco4)[C@@H]3CC[C@H]2C1=O`: the composite z-score in assay [1] is 0.193; in [2], 0.068; in [3], -0.159; in [4], -0.141; in [5] it was -1.02; in assay [6] it was -0.717. In addition, the composite z-score in [7] was -0.647; in [9], 0.0275; in assay [10] it was -0.137; in assay [11], -0.291; in assay [15] it was 0.304; in assay [17], -0.217. Also, the composite z-score is -1.01 in assay [18], -1.1 in assay [19] and -0.221 in assay [20]. Moreover, the z-score in [8] was -0.0058 (inactive); in [12] it was 0.539 (inactive); in [13], 0.37 (inactive); in [14], 1.3 (inactive); in assay [16], 0.181 (inactive).

`Cn1cccc1C(O)C1C=CC2C(=O)NC(=O)C2N1Nc1ccccn1` (stereo not given): the composite z-score was -0.177 in assay [1]; 0.124 in assay [2]; -0.179 in assay [3]; -0.0312 in assay [4]; 0.359 in [5]; 0.782 in [6]. Further, the composite z-score in [7] is 0.371; in [9], 0.339; in assay [10] it was 0.0053; in assay [11], 0.408; in assay [15] it was -0.503; in [17], -0.19. In addition, the composite z-score in [18] was -0.0645; in assay [19], -0.929; in [20], 0.0865. Moreover, the z-score in assay [8] was 1.63 (inactive); in [12], 0.0886 (inactive); in assay [13], 1.23 (inactive); in assay [14], 0.0533 (inactive); in [16], -0.975 (inactive).

Consider `CC(CCC(=O)OC[C@H]1O[C@H](C#Cc2ccccc2)C=C[C@@H]1Oc1ccc(C)cc1)=NOC[C@@H](O)[C@H]1O[C@@H]2OC(C)(C)O[C@@H]2[C@H]1O`, for which the composite z-score in assay [1] is -0.378; in assay [2], -0.587; in assay [3], -0.229; in [4] it was -0.44; in assay [5] it was -0.836; in assay [6], -0.116. Further, the composite z-score in [7] is -0.0458; in [9], -0.865; in [10], -0.172; in [11] it was -0.753; in [15] it was 0.563; in assay [17], -0.352. Further, the composite z-score in assay [18] was -0.333; in [19], -1.74; in [20], -0.342. In addition, the z-score is 0.0054 (inactive) in [8]; 0.349 (inactive) in assay [12]; -0.0762 (inactive) in assay [13]; 0.823 (inactive) in assay [14]; 0.142 (inactive) in [16].

For the compound `O=C1O[C@@H](c2ccccc2)[C@@H](c2ccccc2)N2[C@@H](c3ccc(O)cc3)[C@]3(C(=O)Nc4ccccc43)[C@@H](C(=O)O)[C@H]12`, the composite z-score in assay [1] was -0.149; in [2], 0.227; in assay [3] it was -0.0969; in [4] it was 0.46; in assay [5] it was 0.0863; in assay [6] it was 1.67. The composite z-score is 1.08 in assay [7]; 0.231 in [9]; -0.0212 in [10]; 1.24 in assay [11]; 2.45 in [15]; -0.0753 in [17]. Moreover, the composite z-score in assay [18] was -0.335; in assay [19], 0.166; in [20], -0.041. Moreover, the z-score in assay [8] is -1.09 (inactive); in assay [12] it was 0.462 (inactive); in assay [13], -0.253 (inactive); in [14], -0.408 (inactive); in [16] it was 1.14 (inactive).
